A selection: hits, their analogues and other compounds. The true share with any hit is near 11%.
Pf growth 48h – inhibits P. falciparum growth in the first generation, 48 h; P. falciparum luciferase growth in erythrocytes, 48 h; Potency, µM (series often up to 28.7 µM), inactives show at the top dose activity change, negative = inhibition, actives largely listed as inhibitors; hit rate 5.9% among 310,000; AID 504832; further: on the % scale 0 is the no-effect control and ±100 the full control effect
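Growth was read as firefly luciferase luminescence after a 48 h, 37 C, 5% CO2 exposure of compounds to reporter-bearing P. falciparum cultures (0.1% parasitemia, 2% hematocrit final) in Albumax-supplemented RPMI 1640.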
NS1 inh – blocks influenza NS1 protein function; hit rate 0.4% among 270,000; Potency, µM (top dose mostly 46.1 µM), without a hit: at the highest dose activity, positive = more growth; calls by dose curve; further: actives are rising curves; nearly all actives have a fitted effect of over 50% in size
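Compounds were scored for reversing the slow growth caused by influenza A NS1 in S. cerevisiae, measured by optical density at 600 nm. Assay medium contained 2% galactose at pH 6.0; NS1-free yeast of the same strain were the positive control.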
Vaccinia mCherry – inhibitors of vaccinia virus infection (mCherry reporter signal). Vaccinia virus mCherry reporter infection, fluorescence. Potency, µM (top dose mostly 36.5 µM), inactives show top-dose activity change, negative = inhibition, usual class: inhibitors. hit rate 0.63% among 310,000; calls by dose curve; tested in A549 cells; further: on the % scale 0 is the no-effect control and ±100 the full control effect; nearly all actives have a fitted effect of over 35% in size
VACV Venus inh – inhibitors of vaccinia virus (Venus reporter); Vaccinia virus Venus reporter expression, fluorescence; Potency, µM (titrated, usually from 36.5 µM), inactives show top-dose activity change, negative = inhibition, hits mostly inhibitors; hit rate 0.46% among 330,000; calls by dose curve; tested in A549 cells; further: on the % scale 0 is the no-effect control and ±100 the full control effect; nearly all actives have a fitted effect of over 30% in size
HCV inhibitor – blocks hepatitis C virus | Huh7.5.1 HCVcc-Cre infection, luciferase reporter, 44 h | AID 651820 | hit rate 3.4% among 340,000 | Potency, µM (series often up to 41.8 µM), for the others: at the highest dose activity change, negative = inhibition, most hits filed as inhibitors; further: on the % scale 0 is the no-effect control and ±100 the full control effect
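After 44 h co-culture of compound, cells and HCVcc-Cre (~0.5 moi), substrate is added for 15 min at room temperature and luciferase measured over 15 sec. Cells were seeded at 1,000/well and pre-cultured 4 h.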
Pf growth 96h – P. falciparum growth inhibition at 96 hour, primary screen for plastid delayed-death inhibitors. P. falciparum luciferase reporter growth, 96 h. Potency, µM (top dose mostly 28.7 µM), for the others: at the top dose activity change, negative = inhibition, most hits filed as inhibitors. hit rate 6.9% among 320,000; further: on the % scale 0 is the no-effect control and ±100 the full control effect
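Cell-based qHTS: luciferase-tagged P. falciparum in erythrocytes (2% hematocrit, 0.05% parasitemia final) incubated with compounds for 96 hours, 37 C, 5% CO2; luciferase detection reagent then added and luminescence measured.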
Starred values were filed as active, the others as inactive; ! = repeats disagree; [ ] = another dose, or the depositor's remark. Unless noted, the call rests on the fitted dose curve; in most records, active means well fitted inhibition curve with a large enough effect; inconclusive means small, poorly fitted or top-dose-only effect, or another doubt; inactive means no such curve, though single readings can be large or run the other way. Potency means the concentration at half of the fitted maximal effect.

Screening CCC(=O)N1CCN(c2ccc(NC(=O)c3cccs3)cc2)CC1 returned Pf growth 48h -5%, NS1 inh 5%, HCV inhibitor 7% and Pf growth 96h 13µM*.
`CN1C(=O)Cc2cc(S(=O)(=O)CCC(=O)Nc3ccc(Cl)c(C(F)(F)F)c3)ccc21` gave Vaccinia mCherry -37% and VACV Venus inh -17%.
`Cn1cccc1CC(=O)N/N=C\c1c2ccccc2cc2ccccc12` gave Pf growth 48h 18%, NS1 inh 6%, Vaccinia mCherry -4%, VACV Venus inh -17%, HCV inhibitor inconclusive and Pf growth 96h 22%.
For CC1CCc2c(sc3nc(C(C)(C)C)nc(N4CCN(C(=O)CCl)CC4)c23)C1 (stereo not given) the results were Pf growth 48h -56%, NS1 inh -89%, Vaccinia mCherry -8%, VACV Venus inh inconclusive, HCV inhibitor inconclusive and Pf growth 96h 6.6µM*.
`Nc1cc2c(cc1Cl)-c1ccc([N+](=O)[O-])cc1C2=NO` gave Vaccinia mCherry inactive, VACV Venus inh 17% and HCV inhibitor 5.6µM*.
Cc1cc2oc3c(c(=O)c2cc1C)C(c1ccc(F)cc1)N(CCCN1CCOCC1)C3=O (stereo not given) was read as Pf growth 48h 12µM*, NS1 inh -81%, Vaccinia mCherry -28%, VACV Venus inh -18%, HCV inhibitor inconclusive and Pf growth 96h 10µM*.
`COc1ccccc1CNC(=O)c1ccc(NC2=NC3CS(=O)(=O)CC3S2)cc1` (stereo not given) gave Pf growth 48h 14%, NS1 inh -4%, Vaccinia mCherry -3%[7.34 µM], VACV Venus inh 4%[7.34 µM], HCV inhibitor 12% and Pf growth 96h 12µM*.
Screening Cc1nc(NC(=O)c2ccccc2)sc1-c1csc(N)n1 returned Pf growth 48h 1.9µM*, NS1 inh -9%, Vaccinia mCherry inconclusive, VACV Venus inh inconclusive, HCV inhibitor inconclusive and Pf growth 96h -2%.
COc1ccc(C(c2nnnn2C2CCCC2)N2CCC(C(N)=O)CC2)c(OC)c1 (stereo not given) was read as Pf growth 48h inconclusive, NS1 inh -11%, VACV Venus inh -29%, HCV inhibitor 17% and Pf growth 96h inconclusive.
COc1cc(C(=O)Nc2c(C(=O)N3CCOCC3)oc3ccccc23)cc(OC)c1OC was read as Pf growth 48h inconclusive, NS1 inh -10%, HCV inhibitor inconclusive and Pf growth 96h -4%.
`CCn1c(C)c(C)c2cc(C(=O)NCCCN3CCCCCC3)ccc21` gave Pf growth 48h -19%, NS1 inh 21%, Vaccinia mCherry inconclusive, VACV Venus inh inconclusive, HCV inhibitor inconclusive and Pf growth 96h inconclusive.
`CC(C)Cn1c(-c2ccccc2)nc2ccccc2c1=O` gave Pf growth 48h -18%, NS1 inh -15%, Vaccinia mCherry -23%, VACV Venus inh -12%, HCV inhibitor inconclusive and Pf growth 96h inconclusive.
`O=C(Cc1n[nH]c(=O)[nH]c1=O)N/N=C/c1ccccc1O` gave Pf growth 48h 1.5µM*, NS1 inh -1%, Vaccinia mCherry -24%, VACV Venus inh -22%, HCV inhibitor -17% and Pf growth 96h 32%.
`CCN(CC)CC(=O)Nc1ccc(-c2nc3cc(NC(=O)CN(CC)CC)ccc3o2)cc1` gave Pf growth 48h 2.6µM*, NS1 inh 4%, VACV Venus inh -6%, HCV inhibitor -24% and Pf growth 96h -3%.
CC(NC(=O)NC(=O)c1cccc([N+](=O)[O-])c1)C1CC1 (stereo not given) was read as Pf growth 48h 10µM*, NS1 inh 6%, Vaccinia mCherry -26%, VACV Venus inh 0%, HCV inhibitor 8% and Pf growth 96h 22%.
Cc1cc(C)cc(Nc2cc(=O)n(C3CCCCC3)c(=O)[nH]2)c1 was read as Pf growth 48h inconclusive, NS1 inh 7%, VACV Venus inh inconclusive, HCV inhibitor 6% and Pf growth 96h 130%.
`COc1ccc(OCCOC(=O)c2cccc(-n3cnnn3)c2)cc1` gave Pf growth 48h 53%, NS1 inh -7%, HCV inhibitor -17% and Pf growth 96h 15µM*.
